Results as given in PubChem BioAssay AID540321 (Johns Hopkins Ion Channel Center, 2011).
Activity calls are given as the source filed them.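 How the source made its calls: active means Inhibition of the Kir2.1 potassium channel over 30% at some tested dose, plus a fitted dose response curve; inactive means no Kir2.1 inhibition at any dose, or no curve fitted.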

The compounds below were run against Inward rectifier potassium channel 2 (Mus musculus) (UniProt P35561) (assay: Kir2.1 channel inhibition, specificity check, SAR follow-up, selectivity assay for KCNK9 inhibitor project, cell-based, FluxOR thallium flux, CRC round 2 (AID 540321)). Settings: Kir2.1-expressing cells; series mostly up to 30 µM.
Inward rectifier potassium channel 2 (Mus musculus), sequence (P35561 whole entry, looked up): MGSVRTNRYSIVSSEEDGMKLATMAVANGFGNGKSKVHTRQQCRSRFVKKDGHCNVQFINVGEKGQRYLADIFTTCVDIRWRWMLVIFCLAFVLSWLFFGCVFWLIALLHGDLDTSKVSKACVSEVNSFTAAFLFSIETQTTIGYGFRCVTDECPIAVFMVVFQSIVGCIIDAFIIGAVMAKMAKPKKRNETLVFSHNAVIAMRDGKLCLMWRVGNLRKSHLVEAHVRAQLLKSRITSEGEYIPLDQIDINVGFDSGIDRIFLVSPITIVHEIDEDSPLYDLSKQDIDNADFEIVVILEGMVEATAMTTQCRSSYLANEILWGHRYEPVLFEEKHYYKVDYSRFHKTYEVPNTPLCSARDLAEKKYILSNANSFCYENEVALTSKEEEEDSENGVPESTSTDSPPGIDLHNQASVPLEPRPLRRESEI

outcome, inactive:
CCOc1ccccc1NC(=O)c1cccc(NC(=O)c2ccccc2Cl)c1
CC(C1CC2CCC1C2)n1c(-c2ccsc2)n[nH]c1=S (stereo not given)
O=C(Nc1cccc(NC(=O)c2ccc(Cl)cc2)c1)c1ccccc1
O=C(Nc1cccc(NC(=O)c2cccc(F)c2)c1)c1ccccc1
CN(C)c1ccc(C(=O)Nc2cccc(NC(=O)c3ccccc3)c2)cc1
CCOc1ccccc1C(=O)Nc1cccc(NC(=O)c2ccccc2C(F)(F)F)c1
CCOc1ccccc1C(=O)Nc1cccc(NC(=O)c2ccccc2OC)c1
CC(C1CC2CCC1C2)n1c(-c2ccccc2)n[nH]c1=S (stereo not given)
CCOc1cccc(NC(=O)c2cccc(NC(=O)C3CCCC3)c2)c1
S=c1[nH]nc(-c2ccco2)n1CC1CCCCC1
CCOc1ccccc1NC(=O)c1cccc(NC(=O)c2ccccc2)c1
CCOc1ccccc1C(=O)Nc1cccc(NC(=O)C2CCCC2)c1
Cc1cccc(C(=O)Nc2cccc(NC(=O)c3cccc(Cl)c3)c2)c1
COc1cccc(C(=O)Nc2cccc(NC(=O)c3cccc(C)c3)c2)c1
CCOc1ccccc1NC(=O)c1cccc(NC(=O)C2CCCC2)c1
CCOc1ccccc1NC(=O)c1cccc(NC(=O)C2CCCCC2)c1
CC(C1CC2CCC1C2)n1c(C2CCOC2)n[nH]c1=S (stereo not given)
O=C(Nc1cccc(NC(=O)c2ccoc2)c1)c1ccccc1
Cc1cccc(C(=O)Nc2cccc(NC(=O)c3ccccc3OC(F)(F)F)c2)c1
O=C(Nc1cccc(NC(=O)c2cccs2)c1)c1ccccc1
Cc1ccccc1C(=O)Nc1cccc(NC(=O)c2ccccc2)c1
COc1ccccc1C(=O)Nc1cccc(NC(=O)c2ccccc2OC)c1
CCOc1ccccc1NC(=O)c1cccc(NC(=O)c2ccc(Cl)cc2)c1
O=C(Nc1cccc(NC(=O)c2cccnc2)c1)c1ccccc1
O=C(Nc1ccccc1Cl)c1cccc(NC(=O)C2CCCC2)c1
CCOc1ccccc1NC(=O)c1cccc(NC(=O)C2CCCO2)c1 (stereo not given)
CCOc1ccccc1NC(=O)c1cccc(NC(=O)c2ccccc2C)c1
COc1ccccc1NC(=O)c1cccc(NC(=O)c2ccccc2)c1
CC(C)n1c(-c2ccco2)n[nH]c1=S
Cc1cccc(C(=O)Nc2cccc(NC(=O)c3ccc(Cl)cc3)c2)c1
O=C(Nc1cccc(NC(=O)c2ccsc2)c1)c1ccccc1
COc1ccccc1C(=O)Nc1cccc(NC(=O)c2ccccc2C)c1
Cc1ccc(C(=O)Nc2cccc(NC(=O)c3ccccc3)c2)cc1
CC(c1ccccc1)n1c(-c2ccco2)n[nH]c1=S (stereo not given)
CC(c1ccco1)n1c(-c2ccoc2)n[nH]c1=S (stereo not given)
